Source: PubChem BioAssay (National Center for Advancing Translational Sciences (NCATS))
Sm TGR block – S. mansoni TGR enzyme inhibition | purified TGR, DTNB reduction, TNB absorbance 405 nm | Potency, µM (highest dose often 114 µM), for inactives: at the highest dose activity change, negative = inhibition, hits mostly inhibitors | Q962Y6 | 3% of 360,000 active | AID 485364; active means well fitted inhibition curve with a large enough effect; inconclusive means small, poorly fitted or top-dose-only effect; inactive means no such curve, though single readings can be large or run the other way; further: potency means the concentration at half of the fitted maximal effect; on the % scale 0 is the no-effect control and ±100 the full control effect; nearly all actives have a fitted effect of over 60% in size
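First, TGR (20 nM dispensed) and NADPH were mixed with compound. Second, a 15 min room-temperature incubation followed. Third, further NADPH and then DTNB were added to start the reaction. Finally, TNB absorbance was monitored kinetically.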
FMDV inh – antivirals against foot and mouth disease virus; Potency, µM (doses to about 57.9 µM), for inactives: at the top dose activity change, negative = inhibition, actives largely listed as inhibitors; 1.2% of 410,000 active; AID 1159524; FMDV antiviral cell-based qHTS; calls by dose curve; tested in HEK293T cells; further: read-out not given here; potency means the concentration at half of the fitted maximal effect; on the % scale 0 is the no-effect control and ±100 the full control effect; nearly all actives have a fitted effect of over 45% in size
Shiga inhibitor – blocks Shiga toxin action in Vero cells. 9.2% of 290,000 active. AID 2315. Vero cells, Shiga toxin protein synthesis inhibition reporter. inhibition, % at 38.7 µM; in the data active means inhibition mostly above about 28%, no sharp cut-off; inactive means mostly below about 43%; further: 0% is about no effect
CHX counter – counter-screen for Shiga toxin inhibitors: cycloheximide protein synthesis inhibition; 12% of 300,000 active; AID 2314; cell reporter, cycloheximide protein synthesis inhibition counterscreen; max response, %; in the data active means max response mostly above about 13%, no sharp cut-off; inactive means mostly below about 14%; further: read at 38.3 µM for the half of the compounds with a filed dose; 0% is about no effect
* = called active by the depositor; ? = inconclusive; · = no result shown; [ ] = remark or other dose. Only some compounds are listed: those with a hit (about 12% of all), similar ones and a draw of the others.

SMILES	Sm TGR block	FMDV inh	Shiga inhibitor	CHX counter
O=C(NN1CCCCC1)c1cccc(COc2ccc(Cl)cc2)c1	-5.1%	9.0%	89.9*	76.4*
Cc1ccc(/C=C/C(=O)N2CCN(S(=O)(=O)c3cccs3)CC2)o1	8.91µM*	-9.6%	-4.3	23.1*
COc1ccccc1C(=O)Nc1ccc(Br)cc1C	-0.1%	81.3%	62.7*	29.2*
Cc1ccc(N(C)S(=O)(=O)c2cccc(C(=O)Nc3nc4ccccc4[nH]3)c2)cc1	-7.3%	0.0%	39.0*	36.1*
CC(=O)N(C)C1=C(N2CCOCC2)C(=O)c2ccccc2C1=O	15.6%	2.51µM*	-4.8	-0.9
O=C(c1cccs1)N1CCCc2cc(NS(=O)(=O)c3ccc(F)cc3)ccc21	1.5%	-18.8%	·	·
Cc1cc(NS(=O)(=O)c2ccc(NC(=O)/C=C/c3ccc(C)o3)cc2)nc(C)n1	3.16µM*	23.8%	4.3	1.3
CSc1ccc(CCNC(=O)c2c(C)oc3ncn(C)c(=O)c23)cc1	-2.6%	-14.2%	·	·
Cc1ccc2c(c1)sc1nc(=O)n(-c3ccccc3)c(=O)n12	-1.8%	54.9%	93.0*	44.6*
CN1CCN(c2ccc(-c3cc(O)c4ncccc4c3)cc2)CC1	-4.4%	·	·	·
CN(C)NC1CCS(=O)(=O)C1 (stereo not drawn)	1.58µM*	·	-2.0	-1.7
CCc1cc2c(=O)oc(-c3ccccc3F)nc2s1	3.7%	-2.1%	·	14.4*
NC(=O)CC(NC(=O)c1ccc(Br)cc1)c1ccc(NC2CCCCCC2)c([N+](=O)[O-])c1 (stereo not drawn)	1.1%	-29.8%	15.8	12.2*
COc1ccc(Cc2c(C)nn(-c3nc(C)c(C(=O)Nc4ccc(C)cc4C)s3)c2C)cc1	-7.1%	-24.9%	·	·
CN(C)c1cccc2c1C(=O)c1ccccc1C2=O	-9.5%	-18.7%	27.1	13.3*
NS(=O)(=O)OCCCc1ccccc1	7.8%	-1.7%	-12.3	-5.5
Cc1cc(C)cc(Oc2ccc(N)cc2)c1	-1.0%	8.1%	12.2	9.3
Cc1cc(NS(=O)(=O)c2ccc(NC(=O)/C=C/c3ccccc3)cc2)nc(C)n1	·	2.3%	·	·
COc1ccc(C(=O)CSc2nnc(CNc3ccc(F)cc3)o2)cc1	0.2%	?	8.5	-2.3
Cc1ccc(NC(=O)NCCc2c(C)nn(C)c2C)c(Cl)c1	3.1%	15.5%	·	·
O=C(O)c1cc(OCc2ccccc2)cc(OCc2ccccc2)c1	2.3%	-4.6%	-13.6	-4.2
COc1cc(C(=O)Oc2ccc3c(OC)c4ccoc4nc3c2OC)cc(OC)c1OC	·	0.4%	·	·
CCOC(=O)c1oc2ccc(Cl)cc2c1NC(C)=O	-4.8%	-10.7%	-16.6	-4.8
CCOC(=O)c1cc(C)n(CC2CCC(C(=O)Nc3cc(OC)cc(OC)c3)CC2)c1C (stereo not drawn)	16.8%	-18.1%	·	·
O=C(NCc1ccncc1)C(=O)N/N=C/c1ccc(OCc2ccccc2)cc1	11.6%	-3.3%	-8.6	7.5
SMILES	Sm TGR block	FMDV inh	Shiga inhibitor	CHX counter
CCCn1c(/N=C/c2ccccc2O)nc2ccccc21	-19.6%	-1.7%	-12.0	-1.3
CCOC(=O)c1ccc(N2C(=O)CC(N3CC=C(c4ccc(F)cc4)CC3)C2=O)cc1 (stereo not drawn)	5.62µM*	5.6%	-1.4	3.9
CSc1ccc(/C=N/NC(=O)C[n+]2ccccc2)cc1	1.6%	-12.1%	-2.5	0.5
O=C(Oc1ccccc1C(=O)Nc1ccccc1)c1ccc(Br)c([N+](=O)[O-])c1	?	-5.8%	25.7*	50.4*
CSc1ccccc1OCc1cc(C(=O)NCCC2CCCCO2)no1 (stereo not drawn)	0.8%	12.3%	45.5*	32.6*
O=C(COc1ccccc1C(=O)c1cnn(-c2ccccc2)c1)Nc1ccccc1	5.7%	0.0%	77.8	21.4*
O=C(CSCc1nc2ccccc2[nH]1)N1CCN(c2cccc(Cl)c2)CC1	-3.4%	35.5µM*	-9.3	-1.8
CCc1ccc(-c2cc(C(=O)NCc3ccccn3)c3ccccc3n2)cc1	4.8%	33.3%	91.5*	64.2*
Cc1nnc(NCCc2ccccc2)c2ccccc12	-8.1%	29.3%	131.7*	41.7*
c1csc(-c2nc3nc4ccccc4nc3n2Cc2ccc3c(c2)OCO3)c1	4.5%	14.3%	32.8*	12.2*
Cc1ccc(NC(=O)CN2C(=O)C3(SCC(=O)N3c3ccc(F)c(F)c3)c3ccccc32)c(C)c1 (stereo not drawn)	0.9%	?	·	·
COc1ccc(OCCn2nnc3sc4c(c3c2=O)CCC(C(C)(C)C)C4)cc1 (stereo not drawn)	1.1%	-26.8%	·	·
COC(=O)c1sccc1S(=O)(=O)N1CCC(n2c(CC3CCCC3)nc3cccnc32)CC1	·	-4.1%	·	·
Cc1ccc(OCCn2nnc3ccccc32)cc1C	-15.3%	16.4%	47.6*	45.1*
Cc1ccc(/C=C/C(=O)N2CC(C)CC(C)C2)o1 (stereo not drawn)	2.82µM*	-31.8%	5.1	11.5
CCc1cccc(NC(=O)C2CCN(S(=O)(=O)c3ccc4c(c3)CC(C)N4C(C)=O)CC2)c1 (stereo not drawn)	-11.2%	14.1µM*	-2.0	-0.8
CCOC(=O)c1oc2cccc(OC(C)=O)c2c1C	0.8%	34.2%	68.0*	39.4*
C/C=C/c1ccc(OCC(=O)O)c(OC)c1	?	-11.5%	-7.8	-2.6
COc1ccc(C2NN=C(c3ccc(C)cc3)S2)cc1OC (stereo not drawn)	-11.2%	30.8%	92.3*	37.7*
Nc1nonc1NN=C1CCCCC1	-5.1%	-5.1%	77.4	12.2*
CC(=O)c1ccc(NC(=O)/C=C/c2ccc(C)o2)cc1	11.2µM*	29.3%	·	·
Cc1cc(C)nc(CCNC(=O)c2cc(COc3ccc(F)cc3F)on2)n1	-0.1%	8.3%	-7.6	-4.1
COc1ccc(Cn2c(N)c(C(=O)NCc3ccco3)c3nc4ccccc4nc32)cc1	-35.7%	-24.5%	-21.1	-2.6
Cc1ccccc1NC(=O)N1CCC(CN2CCCC2)CC1	-18.7%	-1.5%	·	·
CCOC(=O)c1cccc(NC(=O)CCCn2c(C)c3cnn(-c4ccccc4)c(=O)c3c2C)c1	3.9%	?	·	·
SMILES	Sm TGR block	FMDV inh	Shiga inhibitor	CHX counter
COc1cccc(O)c1CN1CCC2(CC1)c1ccccc1[C@@H](NC(=O)c1ccsc1)[C@@H]2OC	·	-6.8%	·	·
CCOc1cc(C=O)ccc1OCC(=O)N1CCCC1	0.0%	-0.1%	5.9	-3.4
Nc1ccc2nc(C(F)(F)F)[nH]c2c1	·	-12.9%	-6.2	-0.5
O=C(O)/C=C/C(=O)Nc1ccc(Oc2ccccc2)cc1	-26.1%	20.3%	28.8	7.5
Cc1cccc(C)c1OCc1cc(C(=O)N(Cc2c(C)nn(C)c2C)C2CC2)no1	-4.5%	20µM*	1.6	-1.6
CC1=C(C(=O)OCC2CCCO2)C(c2ccccc2)NC(=O)N1 (stereo not drawn)	0.0%	·	-21.1	-4.6
O=C1Cc2ccccc2N1c1ccccc1	-3.7%[11.4 µM]	-3.5%	-7.3	-1.7
C#CCn1cccc(C(=O)Nc2ccc(OC)cc2)c1=O	-6.9%	28.4%	46.1*	18.4*
Cc1ccc2c(c1)C(=C(C#N)C#N)C(=O)N2CCN1CCCCC1	-21.6%	-24.5%	-16.1	-2.3
COC(=O)CNC(=O)CSc1nc2sc(-c3ccccc3)cc2c(=O)n1-c1ccccc1	·	-20.1%	·	·
